{"source": "PubChem BioAssay (NCI)", "note": "About 83,000 compounds went through this panel and 20% of them were active in at least one assay; those are over-represented in the sample as a whole.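 48-hour exposure, single concentration, 96-well plates; percent growth endpoint where 0 means no net growth. Active: below 10.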 Values without a mark were called inactive. The source made the active and inactive calls.", "data": [{"test_system": "MDA-MB-231 breast", "experiment": "NCI-60 one-dose screen, 48 h (100 = growth as untreated, 0 = no growth, -100 = all killed)", "details": "10 µM unless noted", "values": [{"smiles": "CC1(C)C(N(O)C(=O)Nc2ccc(Cl)cc2)N(c2ccc(Cl)cc2)C(=O)N1CC(=O)N/N=C/C=C/c1ccc([N+](=O)[O-])o1", "note": "(stereo unspecified)", "growth": "-48.7% (active)"}, {"smiles": "Oc1ccc(-c2cnc(-c3ccccc3)[nH]2)c(O)c1", "growth": "92.1%"}, {"smiles": "NC(N)=N/N=C\\c1cccc(OCc2ccccc2)c1", "growth": "76%"}, {"smiles": "CCCCn1c(-c2ccc(F)cc2)nc2cc(OC)c(OC)cc2c1=O", "growth": "87.1%"}, {"smiles": "O=C(Nc1ccccc1)C(CCCCN1C(=O)c2ccccc2C1=O)N1C(=O)c2ccccc2C1=O", "note": "(stereo unspecified)", "growth": "109%"}, {"smiles": "Cc1[nH]n(C(=O)c2ccncc2)c(=O)c1N=Nc1ccc(O)c(C(=O)O)c1", "growth": "94%"}, {"smiles": "COc1cc2c(cc1OC)C(=O)OC2", "growth": "102%"}, {"smiles": "Cc1cc2nc3c(=O)[nH]c(=O)nc-3n(CC=O)c2cc1C", "growth": "106%"}, {"smiles": "COC(=O)C1(C)COP(=O)(NC23CC4CC(CC(C4)C2)C3)OC1", "note": "(stereo unspecified)", "growth": "119%"}, {"smiles": "Cc1nc([C@H]2CC[C@H]3[C@@H]4CCC5=CC(=O)CC[C@]5(C)[C@H]4CC[C@]23C)cs1", "growth": "97.4%"}, {"smiles": "O=C1OCC2=C1C(c1cccc(Br)c1)c1cc3c(cc1N2CCO)OCCO3", "note": "(stereo unspecified)", "growth": "-21.5% (active)"}, {"smiles": "C=CCn1c(SCC(=O)Nc2ccc(C(=O)/C=C/c3ccc(Cl)cc3)cc2)nnc1-c1ccc(Cl)cc1", "growth": "86.4%"}, {"smiles": "CCc1ccc2c(c1)N(CCO)C1=C(C(=O)OC1)C2c1cccc(Cl)c1", "note": "(stereo unspecified)", "growth": "30.8%"}, {"smiles": "COc1ccc2c(c1)N(CCO)C1=C(C(=O)OC1)C2c1cccc(Br)c1", "note": "(stereo unspecified)", "growth": "-10.6% (active)"}, {"smiles": "COC(=O)c1cc2oc(/C=N/NC(=O)c3cc4oc(-c5cccc(C(F)(F)F)c5)cc4[nH]3)cc2n1Cc1ccccc1", "growth": "104%"}, {"smiles": "CCCCCCCCCCC(C(O)c1ccccc1)N1CCCCC1", "note": "(stereo unspecified)", "growth": "9.66% (active)"}, {"smiles": "CC(=O)[C@@]1(O)[C@H](C)C[C@H]2[C@@H]3C=C(C)C4=Cc5c(cnn5-c5ccccc5)C[C@]4(C)[C@H]3[C@@H](O)C[C@@]21C", "growth": "26.1%"}, {"smiles": "CCOc1c(C#N)c2c(N)ncnc2n1C1OC(CO)C(O)C1O", "note": "(stereo unspecified)", "growth": "87.1%"}, {"smiles": "CCNS(=O)(=O)c1ccc(C)cc1", "growth": "113%"}, {"smiles": "COc1ccc(C2C3=C(COC3=O)N(CCO)c3cc(OC)c(OC)cc32)cc1", "note": "(stereo unspecified)", "growth": "112%"}, {"smiles": "CCCCN(CCCC)CCC(=O)c1ccc(OC)c2ccccc12", "growth": "106%"}, {"smiles": "Cc1ccccc1CNc1ncnc2[nH]ncc12", "growth": "106%"}, {"smiles": "O=C1OC(c2ccc(-c3ccccc3)cc2)=C/C1=C/c1c(Cl)cccc1Cl", "growth": "95.9%"}, {"smiles": "NC(N)=N/N=C\\c1ccc(OCc2ccccc2)cc1", "growth": "66.1%"}, {"smiles": "Fc1ccc(-c2nnc(N3CCOCC3)c3ccccc23)cc1", "growth": "107%"}, {"smiles": "CC1=NN(c2cccc(S(N)(=O)=O)c2)C(=O)C1", "growth": "97.1%"}, {"smiles": "CCc1ccc2c(c1)N(CCO)C1=C(C(=O)OC1)C2c1cccc(Br)c1", "note": "(stereo unspecified)", "growth": "34.9%"}, {"smiles": "Fc1ccc2nc(-c3ccc(-c4noc(-c5ccc(Cl)cc5)n4)cc3)[nH]c2c1", "growth": "106%"}, {"smiles": "Cc1cccc(C(=O)O)n1", "growth": "120%"}, {"smiles": "COc1ccc(Nc2ncccc2C(=O)NCc2cn(Cc3cc(OC)cc(OC)c3)nn2)cc1", "growth": "105%"}, {"smiles": "CN(C)c1ccc(C(c2ccccc2)c2ccc(N(C)C)cc2)cc1", "growth": "98.5%"}, {"smiles": "COc1ccc(/C=C2\\CCCC3=C2N=C2SC(C)=NN2C3c2ccc(OC)c(OC)c2)cc1OC", "note": "(stereo unspecified)", "growth": "28.6%"}, {"smiles": "Cn1c(=O)c2[nH]c(Cc3ccc4c(c3)OCO4)nc2n(C)c1=O", "growth": "123%"}, {"smiles": "O=C1OCC2=C1C(c1ccc(Cl)c(Cl)c1)c1cc3c(cc1N2CCO)CCC3", "note": "(stereo unspecified)", "growth": "8.3% (active)"}, {"smiles": "COc1cc(C2C=C(C)N=C3SC=NN32)cc(OC)c1OC", "note": "(stereo unspecified)", "growth": "104%"}, {"smiles": "Cc1cc(O)ccc1C1=NN(c2ccc(S(N)(=O)=O)cc2)C(=O)CC1", "growth": "73.8%"}, {"smiles": "NC(=Nc1ccccc1)SCCCSC(N)=Nc1ccccc1", "growth": "79.5%"}, {"smiles": "CC(=O)Nc1ccc(Cl)cc1Cl", "growth": "100%"}, {"smiles": "NS(=O)(=O)c1ccc(N2N=C(c3ccc(Br)cc3)CC2c2cn(-c3ccccc3)nc2-c2ccc(Cl)cc2)cc1", "note": "(stereo unspecified)", "growth": "99%"}]}, {"test_system": "RXF 393 renal", "experiment": "NCI-60 one-dose screen, 48 h (100 = growth as untreated, 0 = no growth, -100 = all killed)", "details": "10 µM unless noted", "values": [{"smiles": "CC1(C)C(N(O)C(=O)Nc2ccc(Cl)cc2)N(c2ccc(Cl)cc2)C(=O)N1CC(=O)N/N=C/C=C/c1ccc([N+](=O)[O-])o1", "note": "(stereo unspecified)", "growth": "-77.9% (active)"}, {"smiles": "NC(N)=N/N=C\\c1cccc(OCc2ccccc2)c1", "growth": "62.1%"}, {"smiles": "O=C(Nc1ccccc1)C(CCCCN1C(=O)c2ccccc2C1=O)N1C(=O)c2ccccc2C1=O", "note": "(stereo unspecified)", "growth": "110%"}, {"smiles": "COC(=O)C1(C)COP(=O)(NC23CC4CC(CC(C4)C2)C3)OC1", "note": "(stereo unspecified)", "growth": "107%"}, {"smiles": "O=C1OCC2=C1C(c1cccc(Br)c1)c1cc3c(cc1N2CCO)OCCO3", "note": "(stereo unspecified)", "growth": "38.2%"}, {"smiles": "C=CCn1c(SCC(=O)Nc2ccc(C(=O)/C=C/c3ccc(Cl)cc3)cc2)nnc1-c1ccc(Cl)cc1", "growth": "99.9%"}, {"smiles": "CCc1ccc2c(c1)N(CCO)C1=C(C(=O)OC1)C2c1cccc(Cl)c1", "note": "(stereo unspecified)", "growth": "10.1%"}, {"smiles": "COc1ccc2c(c1)N(CCO)C1=C(C(=O)OC1)C2c1cccc(Br)c1", "note": "(stereo unspecified)", "growth": "44.4%"}, {"smiles": "CCCCCCCCCCC(C(O)c1ccccc1)N1CCCCC1", "note": "(stereo unspecified)", "growth": "-22.3% (active)"}, {"smiles": "CCNS(=O)(=O)c1ccc(C)cc1", "growth": "113%"}, {"smiles": "COc1ccc(C2C3=C(COC3=O)N(CCO)c3cc(OC)c(OC)cc32)cc1", "note": "(stereo unspecified)", "growth": "114%"}, {"smiles": "NC(N)=N/N=C\\c1ccc(OCc2ccccc2)cc1", "growth": "-3.77% (active)"}, {"smiles": "CCc1ccc2c(c1)N(CCO)C1=C(C(=O)OC1)C2c1cccc(Br)c1", "note": "(stereo unspecified)", "growth": "10.9%"}, {"smiles": "Fc1ccc2nc(-c3ccc(-c4noc(-c5ccc(Cl)cc5)n4)cc3)[nH]c2c1", "growth": "110%"}, {"smiles": "COc1ccc(Nc2ncccc2C(=O)NCc2cn(Cc3cc(OC)cc(OC)c3)nn2)cc1", "growth": "96.1%"}, {"smiles": "CN(C)c1ccc(C(c2ccccc2)c2ccc(N(C)C)cc2)cc1", "growth": "107%"}, {"smiles": "COc1ccc(/C=C2\\CCCC3=C2N=C2SC(C)=NN2C3c2ccc(OC)c(OC)c2)cc1OC", "note": "(stereo unspecified)", "growth": "40.4%"}, {"smiles": "Cn1c(=O)c2[nH]c(Cc3ccc4c(c3)OCO4)nc2n(C)c1=O", "growth": "108%"}, {"smiles": "O=C1OCC2=C1C(c1ccc(Cl)c(Cl)c1)c1cc3c(cc1N2CCO)CCC3", "note": "(stereo unspecified)", "growth": "21%"}, {"smiles": "COc1cc(C2C=C(C)N=C3SC=NN32)cc(OC)c1OC", "note": "(stereo unspecified)", "growth": "113%"}, {"smiles": "NC(=Nc1ccccc1)SCCCSC(N)=Nc1ccccc1", "growth": "99.5%"}, {"smiles": "NS(=O)(=O)c1ccc(N2N=C(c3ccc(Br)cc3)CC2c2cn(-c3ccccc3)nc2-c2ccc(Cl)cc2)cc1", "note": "(stereo unspecified)", "growth": "88.9%"}]}]}
